Data on 7 compounds can be found in PubChem BioAssay (NCI).

SMILES strings stand for the structures. About 83,000 compounds went through this panel and 20% of them were active in at least one assay; those are over-represented in the sample as a whole.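 Growth was measured after 48 h exposure to one concentration of compound in 96-well plates. Values under 10 count as active.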 A number with no mark means an inactive call. The source made the active and inactive calls.

What all share (assay): NCI-60 one-dose screen, 48 h (100 = growth as untreated, 0 = no growth, -100 = all killed)
Holding throughout (conditions): 10 µM unless noted

In assay [1] the test system is DU-145 prostate.
Assay [2] deals with K-562 leukemia.
The test system of assay [3] is MALME-3M melanoma.
Assay [4] deals with MDA-MB-231 breast.
For assay [5], the system named is RXF 393 renal.
The test system of assay [6] is SF-268 CNS.
In assay [7] the test system is SF-295 CNS.
The test system of assay [8] is SF-539 CNS.
The subject of assay [9] is UACC-257 melanoma.
The subject of assay [10] is M14 melanoma.
Assay [11] concerns HCT-15 colon.
Assay [12] relates to HT29 colon.
For assay [13], the system named is SNB-75 CNS.
The test system of assay [14] is SNB-19 CNS.
Assay [15] relates to U251 CNS.
The test system of assay [16] is PC-3 prostate.
Assay [17] has as its system SK-MEL-5 melanoma.
The subject of assay [18] is UACC-62 melanoma.
Assay [19] has as its system SK-MEL-28 melanoma.

Regarding `CN1CCN(/C(=N\c2sc(-c3ccccc3)nc2-c2ccccc2)c2ccccc2)CC1`, the growth in assay [1] was 92.3%; in assay [2], 17.8%; in assay [3] it was 77.9%; in assay [4] it was 77.9%; in assay [5], 76.1%; in assay [6], 91.5%. In addition, the growth in [7] was 87.6%; in [8], 76%; in [9] it was 77.4%; in assay [10], 76.8%; in assay [11], 16.7%; in [12] it was 9.91% (active). In addition, the growth in assay [13] is 90%; in assay [14] it was 100%; in [15] it was 86%; in [16] it was 56.8%; in [17], 75%; in [18], 75.7%. Further, the growth in assay [19] is 57.7%.
For the compound `COCOc1cc2oc(C(=O)N[C@@H](Cc3ccccc3)C(O)C(=O)NCc3ccccc3)c(C)c(=O)c2cc1OCOC` (stereo partly drawn), the growth was 52.8% in assay [1]; 90.4% in assay [2]; 22.3% in assay [3]; 20.7% in [4]; -23.7% (active) in assay [5]; 65.8% in assay [6]. In addition, the growth in assay [7] is 89%; in [8], 24.7%; in [9], 61.1%; in assay [10], 82.9%; in assay [11], 94.4%; in assay [12], 77.5%. The growth is 21.7% in [13]; 47.3% in assay [14]; 41.3% in assay [15]; 101% in [16]; 49.9% in assay [17]; 63.6% in assay [18]. Also, the growth in assay [19] was 70.9%.
In the case of `Nc1nnc(-c2c[nH]c3ncc(Br)cc23)c(-c2c[nH]c3ccc(F)cc23)n1`, the growth was 44% in assay [1]; 23% in [2]; 13.7% in assay [3]; 51.6% in assay [4]; 40.9% in assay [5]; 49% in assay [6]. Besides, the growth in [7] is 35.1%; in assay [8], 34.8%; in assay [9], 44.9%; in [10], 23.4%; in [11] it was 25.3%; in assay [12], 21.8%. Also, the growth in assay [13] is 33.7%; in [14] it was 50.6%; in assay [15], 45.5%; in assay [16], 58.6%; in assay [17], 0.13% (active); in assay [18] it was 15.6%. Further, in assay [19], the growth is 29.8%.
As for `CC(=O)Nc1cccc(-c2nc3cc(-c4ccc(O)cc4)ccc3n2C)c1`, the growth in assay [1] is 56.5%; in assay [2] it was 35.4%; in [3], -4.44% (active); in assay [4], 49.1%; in assay [5], 81.3%; in assay [6], 42.8%. Further, the growth in assay [7] is 26%; in [8], 57.2%; in assay [9], -3.29% (active); in assay [10] it was 24.5%; in assay [11] it was 41.6%; in assay [12] it was 62.6%. The growth was 62.5% in [13]; 51.2% in assay [14]; 58.7% in assay [15]; 47.9% in assay [16]; -9.75% (active) in assay [17]; 15.7% in assay [18]. Further, the growth in assay [19] was 27.3%.
Take `COc1ccc(NC(=O)Nc2ccc(OCc3ccc(F)cc3)cc2)cc1`: the growth in assay [1] was 88.5%; in assay [2], 82.6%; in assay [3], 62.3%; in assay [4] it was 53.5%; in [5], 35%; in [6] it was 61.3%. Also, the growth in [7] was 102%; in assay [8] it was 0.894% (active); in [9], 85.9%; in [10] it was 77%; in assay [11] it was 91.1%; in assay [12], 92.3%. For the same compound, the growth is 63.6% in assay [13]; 46.9% in [14]; 34.8% in assay [15]; 79.7% in assay [16]; 76.6% in [17]; 82.6% in assay [18]. Moreover, the growth in [19] was 75.5%.
For the compound `O=C(N=Nc1c(O)[nH]c2ccc(Cl)cc12)c1ccc2nc(-c3ccccc3)[nH]c2c1`, the growth is 10.9% in assay [1]; 29.3% in assay [2]; 8.71% (active) in assay [3]; -33.1% (active) in assay [4]; 59.1% in [5]; 21.8% in [6]. Moreover, the growth in [7] is 63.6%; in assay [8] it was 34%; in assay [9], 109%; in assay [10] it was 68.6%; in assay [11], 95.4%; in assay [12] it was 57.4%. For the same compound, the growth in [13] was 91.7%; in [14], -52.5% (active); in assay [15], -71.3% (active); in assay [16], 51.1%; in [17] it was 94.3%; in assay [18] it was 21.7%. Further, the growth in assay [19] is 44.3%.
As to `C#CCOc1cc(N(CC)CC)ccc1C(C(=O)NC(C)(C)C)N(C(=O)C1CCc2cc(F)ccc2O1)c1ccccc1F` (stereo not drawn), the growth in [1] is 58.4%; in assay [2], 17%; in assay [3] it was 57.7%; in [4] it was 53.4%; in [5], 40.4%; in [6], 38.4%. For the same compound, the growth in assay [7] is 19.9%; in assay [8], 50.7%; in [9], 30.2%; in assay [10] it was 39%; in [11], 29.8%; in assay [12], 45.3%. Moreover, the growth in assay [13] is 39.7%; in assay [14], 35.1%; in assay [15], 17.5%; in assay [16], 13.5%; in assay [17], 17.3%; in assay [18] it was 30.9%. Besides, the growth in assay [19] was 63.9%.
